Assay results as given in PubChem BioAssay (NCI).
Compounds without any hit were thinned out: in the full panel of roughly 83,000, 20% have a hit.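 Plates (96-well) were seeded with cells, treated with compound at one concentration, and incubated for 48 hours before percent growth was determined.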 Calls of active or inactive are those of the source. Rule for the calls: active = growth percent below 10; inactive = the rest.

Assays:
Assay in all cases: NCI-60 one-dose screen, 48 h (100 = growth as untreated, 0 = no growth, -100 = all killed)
Conditions in all cases: 10 µM unless noted
SK-MEL-2 melanoma = tested on: SK-MEL-2 melanoma
SN12C renal = tested on: SN12C renal
UO-31 renal = tested on: UO-31 renal
TK-10 renal = tested on: TK-10 renal
ACHN renal = tested on: ACHN renal
CAKI-1 renal = tested on: CAKI-1 renal
A498 renal = tested on: A498 renal
CCRF-CEM leukemia = tested on: CCRF-CEM leukemia
MOLT-4 leukemia = tested on: MOLT-4 leukemia
SR leukemia = tested on: SR leukemia
RPMI-8226 leukemia = tested on: RPMI-8226 leukemia
OVCAR-8 ovarian = tested on: OVCAR-8 ovarian
OVCAR-5 ovarian = tested on: OVCAR-5 ovarian
OVCAR-4 ovarian = tested on: OVCAR-4 ovarian
SK-OV-3 ovarian = tested on: SK-OV-3 ovarian
IGROV1 ovarian = tested on: IGROV1 ovarian
OVCAR-3 ovarian = tested on: OVCAR-3 ovarian
HS 578T breast = tested on: HS 578T breast
NCI/ADR-RES ovarian = tested on: NCI/ADR-RES ovarian

Measured: growth

Cc1ccc(NC(=O)Cn2c(Br)nc3c2c(=O)n(C)c(=O)n3C)cc1
inactive: SK-MEL-2 melanoma 84.9% | UO-31 renal 14.1% | CAKI-1 renal 53% | CCRF-CEM leukemia 40.7% | MOLT-4 leukemia 58.8% | SR leukemia 12% | RPMI-8226 leukemia 38.5% | OVCAR-8 ovarian 28.4% | OVCAR-5 ovarian 27.9% | IGROV1 ovarian 33.1%
active: SN12C renal -30% | TK-10 renal 9.94% | ACHN renal -66.6% | A498 renal -6.02% | OVCAR-4 ovarian -44.9% | SK-OV-3 ovarian 5.9% | OVCAR-3 ovarian -19.8% | HS 578T breast 8.55% | NCI/ADR-RES ovarian 4.04%

CCN1C(=O)N(CC)C2Nn3c(s/c(=C\c4ccccc4Br)c3=O)=NC21 (stereo not given)
active: A498 renal -0.799% | OVCAR-3 ovarian -7.24% | NCI/ADR-RES ovarian 5.54%
inactive: SK-MEL-2 melanoma 48.5% | SN12C renal 35.4% | UO-31 renal 55% | TK-10 renal 81.5% | ACHN renal 30.5% | CAKI-1 renal 21.5% | CCRF-CEM leukemia 15.2% | MOLT-4 leukemia 23.2% | SR leukemia 15.7% | RPMI-8226 leukemia 35.4% | OVCAR-8 ovarian 15.4% | OVCAR-5 ovarian 28.9% | OVCAR-4 ovarian 47.5% | SK-OV-3 ovarian 44.7% | IGROV1 ovarian 25.7% | HS 578T breast 11.4%

O=S(=O)(NCCNc1nccc(-c2c(-c3cccc(O)c3)nc3occn23)n1)c1ccc(Br)cc1
active: SR leukemia 7.33% | IGROV1 ovarian 4.48%
inactive: SK-MEL-2 melanoma 29.1% | SN12C renal 35.6% | UO-31 renal 30.8% | TK-10 renal 69.8% | ACHN renal 29.8% | CAKI-1 renal 20.2% | A498 renal 39.7% | CCRF-CEM leukemia 14.6% | MOLT-4 leukemia 10.2% | RPMI-8226 leukemia 29.8% | OVCAR-8 ovarian 31.3% | OVCAR-5 ovarian 51% | OVCAR-4 ovarian 36.8% | SK-OV-3 ovarian 29.4% | OVCAR-3 ovarian 36% | HS 578T breast 21.8% | NCI/ADR-RES ovarian 99.7%

O=C(Cc1ccccc1)Nc1cccc(N=Cc2ccccc2O)c1
inactive: SK-MEL-2 melanoma 116% | SN12C renal 96.6% | UO-31 renal 77.6% | TK-10 renal 103% | ACHN renal 110% | CAKI-1 renal 80.8% | A498 renal 115% | CCRF-CEM leukemia 106% | MOLT-4 leukemia 101% | SR leukemia 117% | RPMI-8226 leukemia 113% | OVCAR-8 ovarian 98% | OVCAR-5 ovarian 114% | OVCAR-4 ovarian 102% | SK-OV-3 ovarian 106% | IGROV1 ovarian 111% | OVCAR-3 ovarian 93.2% | HS 578T breast 108% | NCI/ADR-RES ovarian 105%

CC(=O)Oc1ccc(OC(C)=O)c2ccccc12
inactive: SK-MEL-2 melanoma 113% | SN12C renal 85.8% | UO-31 renal 23.7% | TK-10 renal 103% | CAKI-1 renal 100% | A498 renal 118% | SR leukemia 56.8% | OVCAR-8 ovarian 48.8% | OVCAR-5 ovarian 98.4% | SK-OV-3 ovarian 102% | IGROV1 ovarian 68.5% | OVCAR-3 ovarian 59.7% | HS 578T breast 109% | NCI/ADR-RES ovarian 64.5%
active: CCRF-CEM leukemia -6.08% | MOLT-4 leukemia -13.9% | RPMI-8226 leukemia 6.57% | OVCAR-4 ovarian -96.4%

O=C(O)c1ccc(-c2ccc(/C=N/Nc3nc(Nc4ccccc4)nc(N4CCCCC4)n3)o2)cc1
active: CAKI-1 renal -5.95%
inactive: SK-MEL-2 melanoma 68.5% | SN12C renal 66.8% | UO-31 renal 44.4% | TK-10 renal 41.8% | ACHN renal 73.3% | A498 renal 72.8% | CCRF-CEM leukemia 62.8% | MOLT-4 leukemia 79.9% | SR leukemia 65.5% | RPMI-8226 leukemia 43.7% | OVCAR-8 ovarian 48.7% | OVCAR-5 ovarian 94.9% | OVCAR-4 ovarian 77.1% | SK-OV-3 ovarian 92% | IGROV1 ovarian 45.2% | OVCAR-3 ovarian 64.8% | HS 578T breast 40.7% | NCI/ADR-RES ovarian 57.7%

CCN1C(=O)N(CC)C2C1NC(=S)N2/N=C/c1ccc(C(F)(F)F)cc1 (stereo not given)
inactive: SK-MEL-2 melanoma 87.9% | SN12C renal 82.4% | UO-31 renal 62.3% | TK-10 renal 95% | ACHN renal 79% | CAKI-1 renal 37% | A498 renal 44.9% | CCRF-CEM leukemia 80.2% | MOLT-4 leukemia 70.5% | SR leukemia 28.4% | RPMI-8226 leukemia 76.8% | OVCAR-8 ovarian 86.8% | OVCAR-5 ovarian 81.3% | OVCAR-4 ovarian 72.7% | SK-OV-3 ovarian 79% | IGROV1 ovarian 60.6% | OVCAR-3 ovarian 64.8% | HS 578T breast 66.2% | NCI/ADR-RES ovarian 69.5%

O=S(=O)(NCCCNc1nccc(-c2c(-c3cccc(F)c3)nc3occn23)n1)c1ccc(F)cc1
inactive: SK-MEL-2 melanoma 55.5% | SN12C renal 51.2% | UO-31 renal 31.4% | TK-10 renal 56.7% | CAKI-1 renal 37.1% | A498 renal 45.7% | CCRF-CEM leukemia 31.9% | SR leukemia 53.8% | RPMI-8226 leukemia 37.3% | OVCAR-8 ovarian 30.1% | OVCAR-5 ovarian 89.9% | OVCAR-4 ovarian 37% | SK-OV-3 ovarian 54.5% | IGROV1 ovarian 24.5% | OVCAR-3 ovarian 55.3% | HS 578T breast 59% | NCI/ADR-RES ovarian 42.4%
active: MOLT-4 leukemia 8.3%

OCCNCCNC(Cc1ccc(Cl)cc1)c1ccccc1 (stereo not given)
inactive: SK-MEL-2 melanoma 86.6% | SN12C renal 92% | UO-31 renal 64.5% | TK-10 renal 80.8% | ACHN renal 95.9% | CAKI-1 renal 84.3% | A498 renal 90.1% | CCRF-CEM leukemia 85.4% | MOLT-4 leukemia 86.4% | SR leukemia 88.5% | RPMI-8226 leukemia 81.3% | OVCAR-8 ovarian 101% | OVCAR-5 ovarian 63.6% | OVCAR-4 ovarian 95.6% | SK-OV-3 ovarian 81% | IGROV1 ovarian 87.3% | OVCAR-3 ovarian 94.5% | HS 578T breast 91.5% | NCI/ADR-RES ovarian 92.2%

FC(F)(F)c1ccc(Cn2cc(CSc3nc4ccccc4s3)nn2)cc1
inactive: SK-MEL-2 melanoma 95.6% | SN12C renal 99.9% | UO-31 renal 78.7% | TK-10 renal 97.6% | ACHN renal 101% | CAKI-1 renal 84.3% | A498 renal 86% | CCRF-CEM leukemia 91% | MOLT-4 leukemia 98.1% | SR leukemia 96.3% | RPMI-8226 leukemia 96.7% | OVCAR-8 ovarian 91% | OVCAR-5 ovarian 98.6% | OVCAR-4 ovarian 94.8% | SK-OV-3 ovarian 104% | IGROV1 ovarian 97.7% | OVCAR-3 ovarian 105% | HS 578T breast 88.6% | NCI/ADR-RES ovarian 95.7%

COc1ccc(C(=O)/C=C/c2ccc(N3CCCCC3)cc2)cc1OC
inactive: SK-MEL-2 melanoma 103% | SN12C renal 90.5% | UO-31 renal 73.4% | TK-10 renal 110% | ACHN renal 100% | CAKI-1 renal 90.4% | A498 renal 87.2% | CCRF-CEM leukemia 81.5% | MOLT-4 leukemia 88.7% | SR leukemia 73.3% | RPMI-8226 leukemia 72.9% | OVCAR-8 ovarian 92.8% | OVCAR-5 ovarian 99.8% | OVCAR-4 ovarian 65.3% | SK-OV-3 ovarian 107% | IGROV1 ovarian 95.4% | OVCAR-3 ovarian 104% | HS 578T breast 103% | NCI/ADR-RES ovarian 92.8%

N#Cc1c(Nc2ccc(N3CCOCC3)cc2)nc(SCC(=O)c2ccc(Br)cc2)nc1-c1ccccc1
inactive: SK-MEL-2 melanoma 94.4% | SN12C renal 104% | UO-31 renal 87.3% | TK-10 renal 96.6% | ACHN renal 109% | CAKI-1 renal 99.7% | A498 renal 105% | CCRF-CEM leukemia 125% | MOLT-4 leukemia 99.2% | SR leukemia 101% | RPMI-8226 leukemia 111% | OVCAR-8 ovarian 101% | OVCAR-5 ovarian 95.6% | OVCAR-4 ovarian 105% | SK-OV-3 ovarian 95% | IGROV1 ovarian 107% | OVCAR-3 ovarian 105% | NCI/ADR-RES ovarian 103%

CN1CCN(C(=O)[C@@]2(C)CC[C@]3(C)CC[C@]4(C)C(=CC[C@@H]5[C@@]6(C)CCC(=O)NC(C)(C)[C@@H]6CC[C@]54C)[C@@H]3C2)CC1
inactive: SK-MEL-2 melanoma 78.3% | SN12C renal 58% | UO-31 renal 48.3% | TK-10 renal 79.4% | ACHN renal 69.9% | CAKI-1 renal 42.5% | A498 renal 73.1% | CCRF-CEM leukemia 29% | MOLT-4 leukemia 15.8% | RPMI-8226 leukemia 20.6% | OVCAR-8 ovarian 64.1% | OVCAR-5 ovarian 83.8% | OVCAR-4 ovarian 50.6% | SK-OV-3 ovarian 53.8% | IGROV1 ovarian 63.8% | OVCAR-3 ovarian 57.8% | HS 578T breast 55.2% | NCI/ADR-RES ovarian 59.6%
active: SR leukemia -10.4%

O=C(/C=C(O)/C=C/c1cccc2[nH]ccc12)/C=C/c1cccc2[nH]ccc12
inactive: SK-MEL-2 melanoma 85.9% | SN12C renal 82.5% | UO-31 renal 52% | TK-10 renal 83.9% | ACHN renal 84.4% | CAKI-1 renal 74.6% | A498 renal 112% | CCRF-CEM leukemia 65.4% | MOLT-4 leukemia 59.2% | SR leukemia 10.3% | OVCAR-8 ovarian 72.6% | OVCAR-5 ovarian 99.7% | OVCAR-4 ovarian 91.7% | SK-OV-3 ovarian 85.6% | IGROV1 ovarian 70.3% | OVCAR-3 ovarian 103% | HS 578T breast 91% | NCI/ADR-RES ovarian 87.6%
active: RPMI-8226 leukemia 2.9%

CCN(CC)c1ccc(/C=N/NC(=O)Cc2ccc(Nc3ccnc(C(F)(F)F)c3)cc2)c(O)c1
active: CAKI-1 renal -20.8% | CCRF-CEM leukemia 9.9%
inactive: SK-MEL-2 melanoma 56.1% | SN12C renal 40.3% | UO-31 renal 20.3% | TK-10 renal 35.4% | ACHN renal 19.4% | A498 renal 22% | MOLT-4 leukemia 10.4% | SR leukemia 19.7% | RPMI-8226 leukemia 25.8% | OVCAR-8 ovarian 28.8% | OVCAR-5 ovarian 48.2% | OVCAR-4 ovarian 20.9% | SK-OV-3 ovarian 28% | OVCAR-3 ovarian 32.4% | HS 578T breast 37.7% | NCI/ADR-RES ovarian 18.3%

O=C1/C(=C/c2ccc(F)cc2)CN(C(=O)C(Cl)Cl)C/C1=C\c1ccc(F)cc1
inactive: OVCAR-4 ovarian 12.7% | SK-OV-3 ovarian 23.5%
active: SK-MEL-2 melanoma -16% | SN12C renal -72.5% | UO-31 renal -83.4% | TK-10 renal -59.8% | ACHN renal -98.3% | CAKI-1 renal -55.4% | A498 renal -84.3% | CCRF-CEM leukemia 2.43% | MOLT-4 leukemia -18.2% | SR leukemia -18.4% | RPMI-8226 leukemia -31.4% | OVCAR-8 ovarian -9.41% | OVCAR-5 ovarian -53.8% | IGROV1 ovarian -50.3% | OVCAR-3 ovarian -95.1% | HS 578T breast 6.3% | NCI/ADR-RES ovarian 5.22%
